Laboratory results as given in PubChem BioAssay AID1508602 (The Scripps Research Institute Molecular Screening Center, 2020).
Values joined by “and” are separate entries in the source; they are usually repeats but may differ in a detail not shown here. Equal values may be shown once. Hit rate of the full screen: of about 650,000 compounds, about 6,800 (1%) were called active. The sample as a whole holds a higher share of actives than the screen did. Values without a mark were called inactive. Rule as the data show it: active = activation above about 4.9%; inactive = the rest.

biological target: G-protein coupled receptor 151 (Homo sapiens) (UniProt Q8TDV0); experiment: activators of human GPR151, primary screen, cell-based, PathHunter beta-arrestin, luminescence (AID 1508602); conditions: PathHunter beta-arrestin GPR151 cells, at 11.2 µM, active compounds read high;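 also: 0% = median of compound wells and 100% = cells with positive control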
Sequence (Q8TDV0 whole entry, looked up): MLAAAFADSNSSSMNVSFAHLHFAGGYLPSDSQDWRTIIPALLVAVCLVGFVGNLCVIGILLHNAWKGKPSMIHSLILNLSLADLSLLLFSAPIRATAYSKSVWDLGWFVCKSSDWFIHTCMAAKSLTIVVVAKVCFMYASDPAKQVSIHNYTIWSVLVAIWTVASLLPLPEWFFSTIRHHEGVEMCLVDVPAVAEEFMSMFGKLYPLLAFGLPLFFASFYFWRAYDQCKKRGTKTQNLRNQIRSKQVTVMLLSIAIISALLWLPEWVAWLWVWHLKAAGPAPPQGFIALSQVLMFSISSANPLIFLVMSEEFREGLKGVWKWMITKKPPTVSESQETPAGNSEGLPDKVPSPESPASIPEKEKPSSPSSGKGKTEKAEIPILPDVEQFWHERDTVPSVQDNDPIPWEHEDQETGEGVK

| SMILES | activation |
| --- | --- |
| CCOc1ccc(C2C(C#N)=C(N)N(c3sc4c(c3C#N)CCCC4)C3=C2C(=O)CC(C)(C)C3)cc1 (centres undefined) | -0.802% |
| CCOC(=O)c1cc[n+](CC(=O)c2ccc(NC(=O)c3ccccc3)cc2)cc1 | -2.71% |
| CCOC(=O)N1CCc2c(sc(NC(=O)CCSc3ccccc3)c2C#N)C1 | 0.685% |
| CCCOc1ccccc1C1CC(=O)C2=C(C1)Nc1ccccc1N(C(C)=O)C2c1ccc(OC)cc1 (centres undefined) | -0.237% |
| CCOC(=O)Cc1csc(NC(=O)c2ccc(NC(=O)CC)cc2)n1 | -0.289% |
| CCOC(=O)c1cccc(Nc2c(-c3ccccc3)c(=O)c2=O)c1 | -1.39% |
| COCc1cc(C)c(C#N)c(N(C)C)n1 | 0.894% |
| CC(C)(C)C1(O)CC(=O)C(=O)NN1c1ccccc1 (centres undefined) | -0.103% |
| OCCNc1ncnc2nc(-c3ccccc3)[nH]c12 | 0.187% |
| Cc1ccc(-c2nnc(N3CCOCC3)c3ccccc23)cc1S(=O)(=O)N1CCN(C)CC1 | 5.54% (active) |
| O=S(=O)(NC1CCCCC1)c1ccc(S(=O)(=O)n2cnc3ccccc32)cc1 | 3.37% |
| COC(=O)C1(C)NC(c2ccc(C)cc2)C2C(=O)N(c3ccc(C)cc3)C(=O)C21 (centres undefined) | -0.33% |
| CCN(CC)C1CCN(C(=O)c2cc(COc3ccc4ncccc4c3)on2)C1 (centres undefined) | 5.71% (active) |
| COC(=O)c1cc2cc(N)ccc2s1 | 0.191% |
| Cc1ccc(C(C)C)c(OCCNC(=O)c2cccs2)c1 | 0.446% |
| O=C(CSc1ccc(F)cc1)Nc1nccs1 | -0.169% |
| Cc1ccc(C2=CC(c3ccccc3F)n3nnnc3N2)cc1 (centres undefined) | 0.122% |
| NC(=O)c1c(NC(=O)c2ccc(Oc3ccccc3)cc2)sc2c1CCCCC2 | -0.921% |
| O=C(C1CCCN1S(=O)(=O)c1ccc(Cl)cc1)N1CCCc2ccccc21 (centres undefined) | -1.26% |
| C1CCC(Nc2nc3nonc3nc2NC2CCCCC2)CC1 | -0.129% |
| O=C(Nc1ccc(N2CCCC2=O)cc1)c1cncc(Br)c1 | 5.11% (active) |
| CC(=O)Nc1ccc2c(c1)CN(Cc1ccccc1)CO2 | 1.47% |
| COc1cccc(NC(=O)c2sc3ncn(CC(=O)Nc4ccccc4OC)c(=O)c3c2C)c1 | 0.463% |
| O=C(CSc1nnc(Cc2ccccc2)o1)c1ccc([N+](=O)[O-])cc1 | -0.861% |

| SMILES | activation |
| --- | --- |
| CCOC(=O)C1=CN(C)C=C(C(=O)OCC)C1c1ccc(OC)cc1 | 5.01% (active) |
| CCOC(=O)C1=C(CC)OC(N)=C(C#N)C1c1ccc(C(F)(F)F)cc1 (centres undefined) | 5.43% (active) |
| Nc1nnnn1/N=C\c1ccc(O)c(O)c1 | 0.149% |
| CC1CCCN(CC(O)COc2ccc3c(c2)OCO3)C1 (centres undefined) | -0.477% |
| Cc1ccc(-c2nc(CCNC(=O)c3cccs3)cs2)cc1 | -1.14% |
| CN(Cc1nc(-c2ccc3c(c2)OCO3)no1)C1CCCc2ccccc21 (centres undefined) | 6.73% (active) |
| CCCC(=O)NC(=S)Nc1ccc([N+](=O)[O-])cc1OC | 0.167% |
| CC(=O)Nc1ccc(S(=O)(=O)NC2(C(F)(F)F)C(=O)NC(C)=C2C#N)cc1 (centres undefined) | 0.355% |
| CCC(C)Nc1nc2c(c(=O)[nH]c(=O)n2C)n1CC(O)COC(C)C (centres undefined) | 5.88% (active) |
| CCCCCCOC(=O)c1ccc(-c2ccc(-c3ccc(C(=O)OCCCCCC)cc3)cc2)cc1 | -1.7% |
| CC(=O)N1CCc2c(sc(NC(=O)CCS(=O)(=O)c3ccccc3)c2C#N)C1 | -0.234% |
| CCOc1ccc(C(c2sc3nc(C)nn3c2O)N2CCCC2)cc1OC (centres undefined) | 0.827% |
| O=C(CSc1nc2ccccc2c(=O)n1CCCN1CCN(c2cccc(Cl)c2)CC1)N1CCCCCC1 | 0.298% |
| O=C1CC[C@@H](CN(Cc2ccccn2)Cc2nc(-c3ccc4c(c3)OCO4)no2)N1 | -0.5% |
| CCC(C)NC(=O)c1sc2nc(C)nc(N3CCCCC3)c2c1C (centres undefined) | 2.24% |
| O=C(NCc1ccccc1)N(CCN1CCCC1)Cc1cc2cc3c(cc2[nH]c1=O)OCO3 | -0.475% |
| COc1ccc(CCn2c(-c3ccc(S(=O)(=O)N4CCOCC4)cc3)csc2=Nc2cccc(C(F)(F)F)c2)cc1OC | 0.281% |
| CCOC(=O)N1CCN(C(=O)CSc2nnc(-c3ccc(OC)cc3)o2)CC1 | -0.713% |
| CN1CCN(CC(O)COCc2ccc3c(c2)OCO3)CC1 (centres undefined) | 10.1% (active) |
| O=C(O)CC(NC(=O)c1ccccc1)c1ccc(F)cc1 (centres undefined) | -0.457% |
| CCOc1cc(C2C3=C(CCCC3=O)NC3=C2C(=O)CCC3)ccc1OCc1ccc(F)cc1 | -0.184% |
| CCC(C)C(=O)N1CCc2c(C(=O)NCc3ccsc3)c(OC)cc(=O)n2CC1 (centres undefined) | 0.148% |
| Cn1c(SCC(=O)NC(Cc2ccccc2)C(=O)O)nnc1-c1ccncc1 (centres undefined) | -0.851% |
| O=C(NCCCN=C1NS(=O)(=O)c2ccccc21)c1ccc(Cl)c(Cl)c1 | -0.637% |

| SMILES | activation |
| --- | --- |
| CC(=O)NS(=O)(=O)c1ccc(NC(=O)/C=C/c2ccccc2Cl)cc1 | 0.647% |
| Cc1csc(Nc2ncnc(N)c2[N+](=O)[O-])n1 | -0.642% |
| COc1ccc(N2C(=O)CSC2c2cccc(Cl)c2Cl)cc1Cl (centres undefined) | 0.734% |
| Cc1nc(CNCc2ccc(OCC(O)CN(C)Cc3ccccc3)cc2)n[nH]1 (centres undefined) | 0.224% |
| COC(=O)CN1C(=O)c2cccnc2Oc2ccc(C)cc21 | -1.68% |
| Cc1cc(N2CCOCC2)ccc1C=C1C(=O)c2ccccc2C1=O | 5.28% (active) |
| Cc1ncc(CO)c(/C=N/NC(=O)c2cc3c(s2)CCC(C)C3)c1O (centres undefined) | -0.38% |
| COc1cc([N+](=O)[O-])ccc1NC(=S)NCc1cc(C)n(C)n1 | 6.53% (active) |
| Cc1cccc(OCCNC(=S)NC(=O)c2cccnc2)c1 | 7.55% (active) |
| O=C(Cc1cccs1)NCCC1=CCCCC1 | 9.81% (active) |
| COc1ccc(C(=O)Cc2cc3ccccc3oc2=O)c(OC)c1 | 8.65% (active) |
| Cc1nc(C)c(-c2csc(Nc3ccc(Br)cc3)n2)s1 | -0.252% |
| CN1CCN(c2ccc(-c3nc4ccc(C(=O)NCc5nc6ccccc6[nH]5)cc4s3)cc2)CC1 | 7.98% (active) |
| COc1cc(OC)cc(-c2nc(-c3ccccc3)c(-c3cccs3)[nH]2)c1 | 0.0508% |
| CCCNC(=O)c1cc(NC2CCN(Cc3ccccc3)CC2)nc2ccccc12 | 0.365% |
| CCOCCn1c(=O)c2c(nc3n2CCCN3c2ccc(Br)cc2)n(C)c1=O | 0.326% |
| COc1ccc(OC)c(S(=O)(=O)Oc2ccc(Cl)c3cccnc23)c1 | 12.1% (active) |
| COC(=O)c1sccc1N/N=C/c1ccccn1 | -4.95% |
| O=C(Cn1nnc2ccccc21)N/N=C/c1c(O)ccc2ccccc12 | 5.7% (active) |
| CC(=O)Cn1c(=O)c2c(nc3n2CCCN3c2ccc(Br)cc2)n(C)c1=O | 5.99% (active) |
| CCOc1ccc(C(=O)Nc2nnc(CC)s2)cc1[N+](=O)[O-] | 7.7% (active) |
| Nc1nc(NC(=O)/C=C/c2ccccc2)nn1-c1ccccc1 | 0.0795% |
| CCOc1ccc(NC(=O)N(CC(C)C)CC(C)C)cc1 | -1.58% |
| CCOc1ccccc1CNn1c(-c2ccc(OC)cc2)nc2ccccc2c1=O | -1.68% |

| SMILES | activation |
| --- | --- |
| COc1ccc(NC(=O)Cn2c(-c3ccc(OC)cc3)cn(-c3ccc(C)cc3)c2=O)cc1 | 7.86% (active) |
| CCCCOC(=O)C1=C(C)NC2=C(C(=O)CCC2)C1c1ccccc1[N+](=O)[O-] (centres undefined) | 1.59% and 0.946% |
| O=C(/C=N/Nc1ccc([N+](=O)[O-])cc1[N+](=O)[O-])c1ccco1 | 0.644% |
| Cc1ccc(OCC(=O)Nc2ccc(C)c(Cl)c2)cc1C | 1.59% |
| Cc1ccc(S(=O)(=O)Oc2ccc(/C=C3\SC(N)=NC3=O)cc2)cc1 | -0.455% |
| CCOC(=O)C(C#N)C(C#N)(C(=O)OCC)C1CCCCC1=O (centres undefined) | 2.95% |
| Cn1nc2c(nc1=O)[nH]c1ccccc12 | -0.513% |
| O=C(NCCOc1ccccc1)c1cnc(N2CCCC2CO)s1 (centres undefined) | -3.77% |
| O=C1c2cccnc2C(=O)N1Cc1ccc(S(=O)(=O)NCc2ccccc2Cl)cc1 | -0.655% |
| O=C(Nc1cccc(Cl)c1)N(C1=NCCC1)c1ccc(Cl)cc1 | 0.148% |
| CCOc1ccc(CCNC(=O)Cn2c(-c3cncs3)nc3ccccc32)cc1OCC | -0.67% |
| Cc1cccc(CN2CCN3C(=O)[C@H](Cc4cnc[nH]4)NC(=O)[C@H]3C2)n1 | 0.592% |
| Cc1ccc(C)c(NC(=O)CN2CCOCC2)c1 | -1.34% |
| O=C(COc1ccc(Cl)cc1)Nc1ccc2oc(=O)ccc2c1 | 1.66% |
| COCCN1C(=O)CC(CC(=O)N2CCN(C)C[C@@H]2C(C)C)(c2cccc(OC)c2)C1=O (some centres undefined) | 1.08% |
| Cc1ccc(N2C(=O)C3ON(c4ccc(Cl)cc4)C(c4ccco4)C3C2=O)cc1 (centres undefined) | -1.12% |
| O=C(c1ccc(N2CCC(NCc3cccc(F)c3F)CC2)cc1)N1CCCC(CO)C1 (centres undefined) | 0.257% |
| CCCCc1ccc2c(N)c(C(=O)Nc3ccc(C(=O)O)cc3)sc2n1 | -1.27% |
| CC(=O)C1=C(O)C(=O)N(CC#N)C1c1ccc(F)cc1 (centres undefined) | -0.438% |
| Nc1ccc(C(=O)Nc2nc3ccc(C(=O)N4CCCCC4)cc3s2)cc1 | -0.249% |
| CN(C)c1cccc(Nc2nc3ccc(C(=O)Nc4ccc(N5CCOCC5)cc4)cc3s2)c1 | -1.45% |
| O=C(Cc1csc(SCc2cccc(Cl)c2)n1)NC1CCCC1 | -0.537% |
